# Article PMC7862700, “An all-to-all approach to the identification of sequence-specific readers for epigenetic DNA modifications on cytosine”
# Legend:
# Assay in all cases: DAPPL (digital affinity profiling via proximity ligation, sequencing); 10 mM Tris-HCl pH 7.5, 50 mM NaCl, 1 mM DTT, 4% glycerol, room temperature, 30 min; GST-TFs on glutathione beads, 16-mer random dsDNA library, 0.1% formaldehyde crosslink after washing; high values mean tight binding
# Conditions in all cases: protein: recombinant; tags: N-terminal GST; dsDNA, one strand shown
# ELK1 = target: T1, ELK1 (Homo sapiens, UniProt P19419 1-428)
# T1 sequence: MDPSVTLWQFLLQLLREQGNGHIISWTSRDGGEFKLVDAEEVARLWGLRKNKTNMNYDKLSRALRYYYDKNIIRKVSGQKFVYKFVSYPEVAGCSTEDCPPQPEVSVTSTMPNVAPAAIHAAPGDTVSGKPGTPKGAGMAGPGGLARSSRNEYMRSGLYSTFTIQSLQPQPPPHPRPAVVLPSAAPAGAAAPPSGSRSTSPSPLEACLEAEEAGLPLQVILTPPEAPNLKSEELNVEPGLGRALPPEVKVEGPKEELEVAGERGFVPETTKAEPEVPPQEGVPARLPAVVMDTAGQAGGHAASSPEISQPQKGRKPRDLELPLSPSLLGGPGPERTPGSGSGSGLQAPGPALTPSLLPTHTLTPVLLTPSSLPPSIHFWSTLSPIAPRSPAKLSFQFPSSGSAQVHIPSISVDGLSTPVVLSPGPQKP
# Summary of the method: (§1)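 Human transcription factors were made in yeast as GST fusions, captured on glutathione beads and barcoded with DNA. With a tag-only sample included, the pool was incubated with 200 nmole of a random double-stranded 16-mer DNA library in Tris/NaCl/DTT/glycerol buffer at room temperature for 30 min, then crosslinked with 0.1% formaldehyde after washing, ligated by proximity, amplified and sequenced. For binding signal, each hexamer's read frequency for a factor is divided by its frequency for the tag-only sample.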
# GABPA = target: T2, GABPA (Homo sapiens, UniProt Q06546 1-454)
# T2 sequence: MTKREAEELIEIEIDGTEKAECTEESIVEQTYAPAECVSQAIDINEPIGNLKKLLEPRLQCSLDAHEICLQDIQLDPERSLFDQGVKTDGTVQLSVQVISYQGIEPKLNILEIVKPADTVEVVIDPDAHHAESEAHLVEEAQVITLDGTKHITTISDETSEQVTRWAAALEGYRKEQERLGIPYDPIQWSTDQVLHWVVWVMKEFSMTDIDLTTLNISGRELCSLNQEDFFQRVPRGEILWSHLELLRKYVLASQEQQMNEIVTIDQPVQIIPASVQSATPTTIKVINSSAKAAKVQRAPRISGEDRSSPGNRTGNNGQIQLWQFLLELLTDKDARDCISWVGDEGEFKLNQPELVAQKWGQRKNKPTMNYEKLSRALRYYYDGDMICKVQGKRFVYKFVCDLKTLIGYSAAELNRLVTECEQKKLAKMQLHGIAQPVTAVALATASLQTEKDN
# Summary of the method: as §1
# ELF4 = ELF4 (Homo sapiens, UniProt Q99607 1-663)
# ELF4, sequence (Q99607 whole entry): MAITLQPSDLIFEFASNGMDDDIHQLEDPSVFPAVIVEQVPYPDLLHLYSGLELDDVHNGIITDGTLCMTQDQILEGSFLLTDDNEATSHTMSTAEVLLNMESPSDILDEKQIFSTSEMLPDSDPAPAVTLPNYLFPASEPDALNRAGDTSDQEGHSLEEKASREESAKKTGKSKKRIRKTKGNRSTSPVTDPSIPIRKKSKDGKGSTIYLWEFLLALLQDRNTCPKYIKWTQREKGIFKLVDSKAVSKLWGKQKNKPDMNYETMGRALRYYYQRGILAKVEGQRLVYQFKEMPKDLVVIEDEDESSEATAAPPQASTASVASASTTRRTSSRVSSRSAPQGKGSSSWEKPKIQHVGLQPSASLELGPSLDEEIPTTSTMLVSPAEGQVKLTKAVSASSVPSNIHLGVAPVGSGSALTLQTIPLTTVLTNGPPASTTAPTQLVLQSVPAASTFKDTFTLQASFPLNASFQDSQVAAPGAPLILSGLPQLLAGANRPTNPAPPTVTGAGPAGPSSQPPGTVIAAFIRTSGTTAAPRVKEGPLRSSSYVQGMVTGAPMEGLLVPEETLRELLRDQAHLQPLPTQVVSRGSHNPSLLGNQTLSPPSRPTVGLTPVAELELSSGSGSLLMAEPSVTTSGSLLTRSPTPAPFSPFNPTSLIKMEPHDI
# Summary of the method: as §1
# ELK4 = target: T3, ELK4 (Homo sapiens, UniProt P28324-2 1-405)
# T3 sequence: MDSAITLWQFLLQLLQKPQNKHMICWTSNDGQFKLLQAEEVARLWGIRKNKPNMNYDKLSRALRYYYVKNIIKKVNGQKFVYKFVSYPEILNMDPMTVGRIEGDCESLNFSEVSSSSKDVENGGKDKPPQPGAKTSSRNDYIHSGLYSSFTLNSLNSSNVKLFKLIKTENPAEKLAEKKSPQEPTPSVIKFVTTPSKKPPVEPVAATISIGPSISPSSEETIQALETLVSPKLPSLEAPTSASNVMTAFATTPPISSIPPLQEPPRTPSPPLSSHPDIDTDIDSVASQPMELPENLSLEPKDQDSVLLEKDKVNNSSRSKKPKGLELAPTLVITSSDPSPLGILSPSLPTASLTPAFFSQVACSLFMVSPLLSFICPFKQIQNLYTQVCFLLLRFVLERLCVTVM
# Summary of the method: as §1
# ETV2 = target: T4, ETV2 (Homo sapiens, UniProt O00321 1-342)
# T4 sequence: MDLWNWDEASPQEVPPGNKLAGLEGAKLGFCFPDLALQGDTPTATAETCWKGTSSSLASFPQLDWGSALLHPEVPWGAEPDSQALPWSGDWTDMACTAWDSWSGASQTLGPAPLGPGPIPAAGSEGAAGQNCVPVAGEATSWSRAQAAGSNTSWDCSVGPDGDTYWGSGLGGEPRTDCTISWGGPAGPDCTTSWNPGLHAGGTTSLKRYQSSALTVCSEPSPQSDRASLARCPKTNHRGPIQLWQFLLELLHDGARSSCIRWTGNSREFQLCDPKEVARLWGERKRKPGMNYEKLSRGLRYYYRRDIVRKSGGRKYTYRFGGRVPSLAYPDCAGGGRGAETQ
# Summary of the method: as §1
# ERF = target: T5, ERF (Homo sapiens, UniProt P50548 1-548)
# T5 sequence: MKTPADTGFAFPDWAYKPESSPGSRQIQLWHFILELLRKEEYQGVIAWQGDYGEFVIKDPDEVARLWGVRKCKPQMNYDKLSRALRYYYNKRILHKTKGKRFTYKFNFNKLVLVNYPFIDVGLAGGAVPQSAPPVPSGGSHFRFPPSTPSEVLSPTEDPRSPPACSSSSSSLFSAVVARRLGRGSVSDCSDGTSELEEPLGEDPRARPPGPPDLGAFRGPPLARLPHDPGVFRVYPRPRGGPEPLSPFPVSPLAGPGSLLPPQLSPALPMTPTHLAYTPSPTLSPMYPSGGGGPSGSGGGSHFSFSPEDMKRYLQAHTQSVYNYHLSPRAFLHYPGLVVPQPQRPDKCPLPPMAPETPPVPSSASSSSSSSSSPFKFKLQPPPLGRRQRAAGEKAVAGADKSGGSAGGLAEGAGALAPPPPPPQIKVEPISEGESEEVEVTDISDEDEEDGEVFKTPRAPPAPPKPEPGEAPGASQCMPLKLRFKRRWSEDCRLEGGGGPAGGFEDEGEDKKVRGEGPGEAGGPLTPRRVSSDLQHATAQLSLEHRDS
# Summary of the method: as §1
# ETV6 = ETV6 (Homo sapiens, UniProt P41212 1-452)
# ETV6, sequence (P41212 whole entry): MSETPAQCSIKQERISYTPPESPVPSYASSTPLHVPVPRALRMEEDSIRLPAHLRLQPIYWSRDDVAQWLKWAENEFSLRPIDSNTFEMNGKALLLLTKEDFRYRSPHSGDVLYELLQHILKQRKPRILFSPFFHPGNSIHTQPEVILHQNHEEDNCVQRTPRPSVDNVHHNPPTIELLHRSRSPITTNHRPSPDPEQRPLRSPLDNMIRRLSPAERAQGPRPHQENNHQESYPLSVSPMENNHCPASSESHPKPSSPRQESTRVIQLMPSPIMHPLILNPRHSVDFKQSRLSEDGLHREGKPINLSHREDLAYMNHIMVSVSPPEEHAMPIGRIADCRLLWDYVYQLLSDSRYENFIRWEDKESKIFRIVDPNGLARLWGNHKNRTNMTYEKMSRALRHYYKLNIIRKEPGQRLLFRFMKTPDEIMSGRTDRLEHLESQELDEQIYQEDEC
# Summary of the method: as §1
# SPIB = SPIB (Homo sapiens, UniProt Q01892 1-262)
# SPIB, sequence (Q01892 whole entry): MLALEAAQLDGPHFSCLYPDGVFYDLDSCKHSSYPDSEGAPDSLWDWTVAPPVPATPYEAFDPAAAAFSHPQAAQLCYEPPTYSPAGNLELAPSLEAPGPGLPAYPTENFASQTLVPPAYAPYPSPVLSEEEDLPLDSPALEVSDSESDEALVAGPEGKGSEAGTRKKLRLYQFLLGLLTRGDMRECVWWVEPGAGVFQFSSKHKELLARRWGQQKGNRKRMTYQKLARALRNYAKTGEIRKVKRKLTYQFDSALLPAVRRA
# Summary of the method: as §1
# ERG = target: T6, ERG (Homo sapiens, UniProt P11308 1-479)
# T6 sequence: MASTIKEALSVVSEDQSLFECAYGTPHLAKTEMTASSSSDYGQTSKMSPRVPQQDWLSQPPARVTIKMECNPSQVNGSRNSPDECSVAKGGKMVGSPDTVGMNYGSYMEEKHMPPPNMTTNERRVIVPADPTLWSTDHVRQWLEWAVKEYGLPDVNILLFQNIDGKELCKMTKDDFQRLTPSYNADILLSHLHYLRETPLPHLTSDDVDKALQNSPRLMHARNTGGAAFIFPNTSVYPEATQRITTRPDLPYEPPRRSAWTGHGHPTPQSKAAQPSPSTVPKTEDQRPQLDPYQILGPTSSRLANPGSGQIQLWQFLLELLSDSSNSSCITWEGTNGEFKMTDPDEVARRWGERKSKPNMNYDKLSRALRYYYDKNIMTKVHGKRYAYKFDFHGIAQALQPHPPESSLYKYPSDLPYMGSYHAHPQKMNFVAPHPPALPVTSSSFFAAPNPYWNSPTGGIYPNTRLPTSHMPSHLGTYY
# Summary of the method: as §1
# EHF = target: T7, EHF (Homo sapiens, UniProt Q9NZC4 1-300)
# T7 sequence: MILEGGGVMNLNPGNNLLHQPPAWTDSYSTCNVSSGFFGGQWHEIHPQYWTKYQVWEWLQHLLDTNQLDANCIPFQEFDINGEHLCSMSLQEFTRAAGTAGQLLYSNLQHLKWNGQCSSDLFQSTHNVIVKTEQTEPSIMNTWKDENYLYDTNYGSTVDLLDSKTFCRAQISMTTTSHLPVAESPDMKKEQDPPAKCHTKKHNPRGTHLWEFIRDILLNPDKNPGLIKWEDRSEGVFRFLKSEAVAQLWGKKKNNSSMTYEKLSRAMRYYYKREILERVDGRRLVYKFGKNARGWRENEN
# Summary of the method: as §1
# ETV1 = ETV1 (Homo sapiens, UniProt P50549 1-477)
# ETV1, sequence (P50549 whole entry): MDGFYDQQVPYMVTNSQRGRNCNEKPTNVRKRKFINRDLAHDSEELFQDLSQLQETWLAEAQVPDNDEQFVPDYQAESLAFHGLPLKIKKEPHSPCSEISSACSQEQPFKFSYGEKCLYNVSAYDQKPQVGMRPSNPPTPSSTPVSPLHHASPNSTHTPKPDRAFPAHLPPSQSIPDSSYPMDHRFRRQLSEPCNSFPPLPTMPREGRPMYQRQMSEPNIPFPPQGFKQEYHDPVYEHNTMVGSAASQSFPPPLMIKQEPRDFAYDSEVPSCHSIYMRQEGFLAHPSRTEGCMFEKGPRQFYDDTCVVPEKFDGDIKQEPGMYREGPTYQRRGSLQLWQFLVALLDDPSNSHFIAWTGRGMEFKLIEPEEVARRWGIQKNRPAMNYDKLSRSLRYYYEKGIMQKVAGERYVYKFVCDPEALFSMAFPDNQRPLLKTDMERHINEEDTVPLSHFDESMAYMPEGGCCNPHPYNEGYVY
# Summary of the method: as §1
# ETV3L = target: T8, ETV3L (Homo sapiens, UniProt Q6ZN32 1-361)
# T8 sequence: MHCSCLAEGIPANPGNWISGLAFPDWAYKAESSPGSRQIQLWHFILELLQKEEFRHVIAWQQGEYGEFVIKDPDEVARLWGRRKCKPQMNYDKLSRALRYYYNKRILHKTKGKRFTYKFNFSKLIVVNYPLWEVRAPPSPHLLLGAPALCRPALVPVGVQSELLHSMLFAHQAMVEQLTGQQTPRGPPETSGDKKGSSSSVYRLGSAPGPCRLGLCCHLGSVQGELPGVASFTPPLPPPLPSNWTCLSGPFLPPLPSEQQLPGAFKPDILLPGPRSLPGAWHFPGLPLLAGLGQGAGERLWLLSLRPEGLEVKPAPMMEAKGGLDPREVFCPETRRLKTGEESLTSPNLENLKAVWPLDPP
# Summary of the method: as §1
# ETV7 = target: T9, ETV7 (Homo sapiens, UniProt Q9Y603 1-341)
# T9 sequence: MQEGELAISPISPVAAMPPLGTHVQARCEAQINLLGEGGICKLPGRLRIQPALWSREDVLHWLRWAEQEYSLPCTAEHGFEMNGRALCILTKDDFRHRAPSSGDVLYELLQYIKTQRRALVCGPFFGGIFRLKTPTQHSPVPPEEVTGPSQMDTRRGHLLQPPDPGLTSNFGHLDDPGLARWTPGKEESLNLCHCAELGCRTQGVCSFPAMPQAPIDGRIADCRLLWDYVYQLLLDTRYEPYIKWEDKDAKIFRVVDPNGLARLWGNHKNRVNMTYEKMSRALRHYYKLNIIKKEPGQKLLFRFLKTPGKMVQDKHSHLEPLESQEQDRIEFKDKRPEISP
# Summary of the method: as §1
# ELF5 = target: T10, ELF5 (Homo sapiens, UniProt Q9UKW6-2 1-255)
# T10 sequence: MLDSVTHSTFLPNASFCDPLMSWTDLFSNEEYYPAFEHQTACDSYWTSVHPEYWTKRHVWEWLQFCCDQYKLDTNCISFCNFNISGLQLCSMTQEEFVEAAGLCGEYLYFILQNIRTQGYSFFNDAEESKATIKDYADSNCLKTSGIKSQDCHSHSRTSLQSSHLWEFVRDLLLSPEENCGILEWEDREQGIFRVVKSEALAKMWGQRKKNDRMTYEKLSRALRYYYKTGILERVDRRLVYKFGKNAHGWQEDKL
# Summary of the method: as §1
sequence,measurement,setting,value
GCAACA,binding signal,ELK1,"1.03 fold enrichment (6-mer frequency, TF over GST control)"
same,binding signal,GABPA,"1.08 fold enrichment (6-mer frequency, TF over GST control)"
same,binding signal,ELF4,"1.06 fold enrichment (6-mer frequency, TF over GST control)"
same,binding signal,ELK4,"1.08 fold enrichment (6-mer frequency, TF over GST control)"
same,binding signal,ETV2,"1.03 fold enrichment (6-mer frequency, TF over GST control)"
same,binding signal,ERF,"1.01 fold enrichment (6-mer frequency, TF over GST control)"
same,binding signal,ETV6,"1.03 fold enrichment (6-mer frequency, TF over GST control)"
GCAAGC,binding signal,ELK4,"1.07 fold enrichment (6-mer frequency, TF over GST control)"
CCGCGG,binding signal,SPIB,"1.04 fold enrichment (6-mer frequency, TF over GST control)"
same,binding signal,ELF4,"1.01 fold enrichment (6-mer frequency, TF over GST control)"
GATTGC,binding signal,ELK1,"1.06 fold enrichment (6-mer frequency, TF over GST control)"
same,binding signal,GABPA,"1.04 fold enrichment (6-mer frequency, TF over GST control)"
same,binding signal,ERG,"1.01 fold enrichment (6-mer frequency, TF over GST control)"
same,binding signal,EHF,"1.02 fold enrichment (6-mer frequency, TF over GST control)"
same,binding signal,SPIB,"1.05 fold enrichment (6-mer frequency, TF over GST control)"
same,binding signal,ELK4,"1.04 fold enrichment (6-mer frequency, TF over GST control)"
same,binding signal,ETV2,"1.09 fold enrichment (6-mer frequency, TF over GST control)"
same,binding signal,ETV1,"1.02 fold enrichment (6-mer frequency, TF over GST control)"
same,binding signal,ERF,"1.02 fold enrichment (6-mer frequency, TF over GST control)"
same,binding signal,ETV3L,"1.02 fold enrichment (6-mer frequency, TF over GST control)"
same,binding signal,ETV7,"1.03 fold enrichment (6-mer frequency, TF over GST control)"
same,binding signal,ELF5,"1 fold enrichment (6-mer frequency, TF over GST control)"
